Reference: PubChem BioAssay AID504834 (National Center for Advancing Translational Sciences (NCATS), 2011)
Among all 320,000 compounds or so, about 22,000 (6.9%) were called active. A call without a number means that no potency is given here. About 27% were inconclusive and are not listed. Calls come from the whole dose curve; as a rule, active = well fitted inhibition curve with a large enough effect; inconclusive = small, poorly fitted or top-dose-only effect, or another doubt; inactive = no such curve, though single readings can be large or run the other way. The full list was thinned out, with actives kept by preference.

Assay: Primary qHTS for delayed death inhibitors of the malarial parasite plastid, 96 hour incubation
Details: P. falciparum luciferase reporter growth; series mostly up to 28.7 µM
In short: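 Luminescence readout: decreased luciferase signal marks inhibited growth of reporter-expressing P. falciparum in infected red cells (2% hematocrit, 0.05% parasitemia final), exposed to compound two generations (96 h, 37 C, 5% CO2).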
Potency is the fitted concentration of half-maximal effect.

| SMILES | Potency | activity change, negative = inhibition |
| --- | --- | --- |
| O=C(COc1ccc(Cl)cc1Cl)N/N=C/c1ccccn1 | inactive | – |
| Cc1ccc(OCC(=O)N/N=C/c2ccncc2)cc1 | inactive | – |
| O=S(=O)(NCCc1ccccc1)c1ccccc1 | inactive | – |
| Cc1ccc(C(=O)COC(=O)CCN2C(=O)C3C4CCC(C4)C3C2=O)cc1C (stereo unspecified) | inactive | – |
| Cc1cccc(NC(=O)CSc2nnc(CCNC(=O)OC(C)(C)C)o2)c1C | inactive | – |
| O=C(O)C1C2C=CC(C2)C1C(=O)NCc1ccccc1 (stereo unspecified) | inactive | – |
| CCCCCCCCCCCCN1C(=O)CSC1c1cccnc1 (stereo unspecified) | 1.65 µM (active) | – |
| CCOc1ccc(-c2n[nH]c(C)c2-c2ccccn2)c(O)c1 | inactive | – |
| Cc1ccc(-n2ccc(=O)c(C(=O)O)n2)cc1 | inactive | – |
| O=C(CSc1nccc(=O)[nH]1)Nc1ccc(N2CCOCC2)c(Cl)c1 | inactive | – |
| Cc1ccc(NC(=O)CSc2sc3c(O)cc(=O)[nH]c3c2C#N)cc1C | inactive | – |
| COC(=O)N/N=C/c1ccc(/C=N/NC(=O)OC)cc1 | inactive | – |
| O=c1c(-c2cccc(Cl)c2)c[nH]n1-c1ccccc1 | 7.38 µM (active) | – |
| O=C(Nc1ccc(F)cc1)C1CCN(C(=O)c2ccc([N+](=O)[O-])cc2)CC1 | – | 31.7% [at 5.75 µM] (inactive) |
| COc1ccc(-n2c(C)cc(C(=O)CN3C(=O)NC4(CCc5ccccc54)C3=O)c2C)cc1 (stereo unspecified) | 1.17 µM (active) | – |
| COC(=O)c1[nH]c2ccccc2c1NC(=O)CN1CCCc2ccccc21 | 3.29 µM (active) | – |
| O=C1CCCN1CCCNC(=S)Nc1ccc(F)c(Cl)c1 | inactive | – |
| O=C(N/N=C/c1sc(N2CCCCC2)nc1-c1cccs1)c1cccnc1 | 2.08 µM (active) | – |
| COc1ccc(NC(=O)NC2CC3CCCC(C2)N3Cc2ccccc2)cc1 (stereo unspecified) | inactive | – |
| Cc1ccc(SCC(=O)Nc2ncc(C)s2)cc1 | inactive | – |
| O=C1c2cccc3c([N+](=O)[O-])ccc(c23)C(=O)N1CC1CCCO1 (stereo unspecified) | 10.4 µM (active) | – |
| O=C(CCCN=C1NS(=O)(=O)c2ccccc21)OCC(=O)c1ccc(F)c(F)c1 | inactive | – |

| SMILES | Potency | activity change, negative = inhibition |
| --- | --- | --- |
| COC(=O)C1=C(c2ccc(Cl)c(C(F)(F)F)c2)C[C@@H]2CC[C@H]1N2C(=O)NC1CC1 | 5.86 µM (active) | – |
| CCOC(=O)CN1CCC(c2ccccc2)CC1 | inactive | – |
| CC(OC(=O)/C=C/c1ccccc1)C(=O)Nc1ccc(C(N)=O)cc1 (stereo unspecified) | inactive | – |
| N#Cc1cccc(NC(=O)CN2CCCCCC2)c1 | inactive | – |
| CC(=O)Oc1cc2c(C(=O)NCCN3CCOCC3)c(C)oc2c2ccccc12 | inactive | – |
| CCC(C(=O)N1CCN(S(=O)(=O)c2sc(C(=O)O)c(C)c2C(=O)O)CC1)c1ccccc1 (stereo unspecified) | inactive | – |
| CCCCCCOC(=O)NCC(O)c1ccccc1 (stereo unspecified) | inactive | – |
| FC(F)(F)c1cccc(Cc2noc(CN3CCC(N4CCCCC4)CC3)n2)c1 | inactive | – |
| CCc1ccc(-c2nn(-c3ccccc3)cc2CSC(=N)N)cc1 | inactive | – |
| Cc1cc(C)nc(SCC(=O)c2ccc(Cl)cc2)n1 | inactive | – |
| COc1cccc(OC)c1C(=O)Nc1c(C(=O)N2CCN(c3ccccn3)CC2)oc2ccccc12 | inactive | – |
| O=C(Nc1ccncc1)c1ccccc1[N+](=O)[O-] | inactive | – |
| Cc1nc(/N=C(\N)NC(=O)NC2CCCCC2)nc2ccccc12 | 3.29 µM (active) | – |
| c1cnc(N2CCN(c3ccc4ccccc4n3)CC2)nc1 | inactive | – |
| O=c1c2ccccc2nc(-c2ccco2)n1-c1ccc(Br)cn1 | inactive | – |
| CC(C)OCCCNc1ncnc2c1[nH]c1ccc(F)cc12 | 0.185 µM (active) | – |
| CCc1nc2nc(C)c(NS(=O)(=O)c3ccc4c(c3)CCCC4)c(=O)n2[nH]1 | inactive | – |
| Cc1ccc(-c2cn(S(=O)(=O)c3cccc([N+](=O)[O-])c3)nc2N)cc1 | 6.57 µM (active) | – |
| O=C(NCc1ccccc1Cl)c1ccc2c(=O)n(CC3CCCO3)c(=S)[nH]c2c1 (stereo unspecified) | inactive | – |
| CNC(=O)COC(=O)c1cc(-c2ccc(OC)cc2)nc2ccccc12 | inactive | – |
| COc1ccc2ccccc2c1/C=N/NC(=O)c1cc(C)[nH]n1 | inactive | – |
| O=C(C1CCN(C2CCN(Cc3ccc4cc(F)ccc4n3)CC2)CC1)N1CCCC1 | inactive | – |

| SMILES | Potency | activity change, negative = inhibition |
| --- | --- | --- |
| CCOC(=O)c1nnn2c1nc(N1CCN(c3ccccc3)CC1)c1ccccc12 | 2.62 µM (active) | – |
| Cc1nc2sc3c(c2c(=O)n1NC(=O)CCl)CCCC3 | inactive | – |
| COc1ccccc1OCc1nnc(SCC(N)=O)n1-c1ccccc1 | inactive | – |
| CCOc1cc(CN2CCN(C(=O)CC(C)C)CC2)ccc1OC | inactive | – |
| COc1ccc(NC(=O)C2CCC(CNc3c(N4CCCCC4)c(=O)c3=O)CC2)c(OC)c1 (stereo unspecified) | inactive | – |
| O=C(c1ccc2c(c1)OCCO2)C1CCN(S(=O)(=O)c2cccc(F)c2)CC1 | inactive | – |
| O=C(c1cc2cc(F)ccc2[nH]1)N1CCN(c2ccc(F)cc2)CC1 | inactive | – |
| CCCC(=O)N1CCC(CCC(=O)NC2CC2)CC1 | inactive | – |
| Cc1ccc2nc(-c3ccncc3)cc(C(=O)Nc3ccc4c(c3)OCCO4)c2c1 | inactive | – |
| COc1cc(NC(=O)N2CCOCC2)cc(OC)c1 | inactive | – |
| Nc1ccn(CC(=O)N2CCN(c3ccccn3)CC2)c(=O)n1 | inactive | – |
| CCOc1ccc(S(=O)(=O)NCCC(=O)N2CCCCCCC2)cc1 | inactive | – |
| COc1ccc(CNC(=O)C(=O)N2CCC3(CC2)OCCN3S(=O)(=O)c2ccc(C)cc2)cc1 | inactive | – |
| O=C(CN1CCC(NC(=O)Nc2ccccc2)CC1)Nc1cccc([N+](=O)[O-])c1 | inactive | – |
| CN(CC(=O)Nc1ccc(F)c(F)c1F)C(=O)C1CC(=O)N(C2CCCC2)C1 (stereo unspecified) | inactive | – |
| Cc1ccc(C)c(-n2c(SCC(=O)O)nc3sc4c(c3c2=O)CCCC4)c1 | inactive | – |
| CN(C)S(=O)(=O)c1cccc(NC(=O)COC(=O)/C=C/c2cccs2)c1 | inactive | – |
| O=C(Cn1c(-c2ccccn2)nc2ccccc21)NCCN1CCOCC1 | inactive | – |
| CCOC(=O)C1CCCN(S(=O)(=O)c2ccc3c(c2)C(C)(C)C(=O)N3C)C1 (stereo unspecified) | inactive | – |
| COc1cnc(-c2ccccn2)nc1Oc1ccc(C(C)(C)C)cc1 | 0.329 µM (active) | – |
| Cc1ccc(-n2nc(C)c(C(=O)O)c2-n2cccc2)cc1 | inactive | – |
| Cc1nc(-c2ccc(F)cc2)c(CC(=O)N(C)CC(=O)Nc2c(C)cccc2C)s1 | inactive | – |

| SMILES | Potency | activity change, negative = inhibition |
| --- | --- | --- |
| Cc1cccc(NC(=O)Nc2cccc(Oc3c(F)c(F)c(F)c(F)c3F)c2)c1 | 2.08 µM (active) | – |
| O=S(=O)(c1ccc(Br)c2ccccc12)N1CCOCC1 | inactive | – |
| CCOCCCNC(=O)C(NC(=O)CNC(=O)c1ccccc1)c1ccc(C)cc1 (stereo unspecified) | 9.28 µM (active) | – |
| COC(=O)C1=C(c2cccc(OCc3ccccc3)c2)C[C@@H]2CC[C@H]1N2C(=O)NNCc1ccccc1 | 10.4 µM (active) | – |
| CSc1ccc(CNC(=O)c2ccc(NC(=O)C3=CSCCO3)cc2)cc1 | 7.38 µM (active) | – |
| CCC(=O)Nc1ccc2nn(-c3ccc(F)cc3)nc2c1 | inactive | – |
| Cc1ccc(C(=O)CN2C(=O)NC3(CCc4ccccc43)C2=O)c(C)c1 (stereo unspecified) | inactive | – |
| CCCSc1nc2sc3c(c2c(=O)n1-c1ccc(OC)cc1)CCN(C)C3 | 4.65 µM (active) | – |
| CCc1cccc(NC(=S)N(CCN(C)C)C2CCN(C(C)C)CC2)c1 | inactive | – |
| COc1ccc(C(=O)NC2CC2)cc1OC1CCN(C/C=C/c2ccccc2)CC1 | 11.7 µM (active) | – |
| O=C1NC(c2cccc(Cl)c2)Nc2ccccc21 (stereo unspecified) | inactive | – |
| Cc1ccc2nc(SCC(=O)N3CC(C)OC(C)C3)nc(=O)n2c1 (stereo unspecified) | inactive | – |
| CN(C)P(=S)(Nc1ccccc1)C(Cl)(Cl)Cl (stereo unspecified) | 8.28 µM (active) | – |
| CCn1c(SCC(=O)NNC(=O)c2ccc(OC)cc2)nnc1C(C)C | inactive | – |
| Cc1ccc(OCc2nc3ccccc3n2C)cc1 | inactive | – |
| O=C(c1c(F)cccc1F)N1CCN(S(=O)(=O)c2ccc3c(c2)OCCO3)CC1 | inactive | – |
| O=C1CC(NNc2ccccc2)C(=O)N1c1cccc(Cl)c1 (stereo unspecified) | inactive | – |
| O=C(Nc1ccccc1-c1ccccc1)c1ccccc1[N+](=O)[O-] | inactive | – |
| CCOc1ccc(-n2c(SCC(=O)OC)nc3sc4c(c3c2=O)CCN(C)C4)cc1 | 0.828 µM (active) | – |
| COc1ccc(S(=O)(=O)NCCc2cc3ccc(C)c(C)c3[nH]c2=O)cc1 | 8.28 µM (active) | – |
| COc1ccccc1OC(C)C(=O)Nc1ccc(S(=O)(=O)Nc2nccs2)cc1 (stereo unspecified) | inactive | – |
| CCC(=O)Nc1cccc(NC(=O)c2cccnc2)c1 | 13.1 µM (active) | – |

| SMILES | Potency | activity change, negative = inhibition |
| --- | --- | --- |
| CCOC(=O)c1cccnc1NC(=O)c1ccncc1 | inactive | – |
| COc1cccc(COc2ccc(N(C)S(=O)(=O)c3ccccc3)cc2)c1 | inactive | – |
| O=C(Cc1ccccc1)N1CCN(C2CCCCCC2)CC1 | inactive | – |
| O=S(=O)(c1ccc(-c2ccno2)s1)N1CCCCC1 | inactive | – |
| COc1ccc(C(=O)NC2=NCCS2)c(OC)c1 | inactive | – |
| O=C(NCc1ccc2c(c1)OCO2)c1ccc2c(c1)C(=O)N(CC1CCCO1)C2=O (stereo unspecified) | inactive | – |
| COc1ccc(C(=O)Nc2c(N)nc(SCC(=O)Nc3ccc(C(C)=O)cc3)[nH]c2=O)cc1 | inactive | – |
| CN(C)S(=O)(=O)c1cccc(C(=O)Nc2cccnc2)c1 | 3.29 µM (active) | – |
| CCOC(=O)c1sc(NC(=O)c2sc(C)nc2C)nc1C | inactive | – |
| Cc1cc2c(cc1S(=O)(=O)CCC(=O)NCc1ccccc1)OCC(=O)N2 | inactive | – |
| Cc1ccc(C(=O)N(CC(=O)NC2CCCC2)c2ccc(F)cc2)s1 | inactive | – |
| CC1CN(C(=O)COC(=O)c2cccc(NS(=O)(=O)c3ccccc3)c2)CC(C)O1 (stereo unspecified) | inactive | – |
| O=C(COC(=O)c1cccc(Cl)c1)Nc1ccc2[nH]c(=O)[nH]c2c1 | inactive | – |
| COC(=O)c1ccc(C)c(NC(=O)C2CC(=O)N(C3CCCC(C)C3C)C2)c1 (stereo unspecified) | inactive | – |
| CC(C)(C)N(Cc1ccccc1)C(=O)c1ccncc1 | inactive | – |
| COC(=O)c1sccc1NC(=S)Nc1ccc(C)cc1 | inactive | – |
| Cc1cc(C)c2[nH]c(=O)c(C(c3nnnn3Cc3ccc4c(c3)OCO4)N3CCCC3)cc2c1 (stereo unspecified) | inactive | – |
| Cc1n[nH]c(C)c1S(=O)(=O)N1CCCC(C(=O)Nc2ccc(Br)cc2)C1 (stereo unspecified) | inactive | – |
